Data on five molecules can be found in PubChem BioAssay.

Activity calls are given as the source filed them.

For test [1], the system named is Plasmodium falciparum Sir2 (PF13_0152, Sir2A). As to the kind of experiment: pfSir2 binders on small-molecule microarrays, primary screen, biochemical, small-molecule microarray, 635 nm fluorescence (AID 1098).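 Also: score merges spot fluorescence intensity with its signal-to-noise ratio.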 To be noted: small-molecule microarray binding, fluorescence 635 nm; higher = more signal.
Test [2] can be described thus: small-molecule microarray binders of probe aDKK1, primary screen, biochemical, biotinylated probe, 635/667 nm fluorescence (AID 1099).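 Also: score merges 667nm spot fluorescence with signal to noise across triplicate slides.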 As to conditions: higher = more signal.
Test [3] is described as follows: small-molecule microarray binders of probe aCHRDL2, primary screen, biochemical, biotinylated probe, 635/667 nm fluorescence (AID 1100). As to conditions: higher = more signal.
Test [4] can be described thus: splicing luciferase reporter signal modulators, primary screen, spliceosome inhibition project, cell-based, HEK293, splice +/- reporter (AID 1101).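 Also: HEK293 cells carrying a splicing-competent luciferase reporter gene; test concentration not given here.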 As to conditions: luminescence, 24 h, higher = more signal, called active from +8 up or from −8 down. A general note: In a reporter assay the amount or activity of a reporter protein is the signal.
The target in test [5] is Fibroblast growth factor 10 (Homo sapiens) (UniProt O15520). As to the kind of experiment: FGF10 binders on small-molecule microarrays, primary screen, biochemical, small-molecule microarray, 635 nm fluorescence (AID 1102). To be noted: FGF10 binding, fluorescence 635 nm, higher = more signal.
The test system of test [6] is glycogen synthase kinase-3 (GSK3A per assay name; protocol says GSK3B). As to the kind of experiment: GSK3 binders on small-molecule microarrays, primary screen, biochemical, small-molecule microarray, 635 nm fluorescence, GSK3A (AID 1103). Also: the record names both GSK3A and GSK3B. As to conditions: small-molecule microarray binding, fluorescence 635 nm; higher = more signal.
For test [7], the target named is Epidermal growth factor receptor (Homo sapiens) (UniProt P00533). Put plainly: EGFR binders on small-molecule microarrays, primary screen, biochemical, small-molecule microarray, 635 nm fluorescence (AID 1104).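 Also: score merges 667 nm emission intensity with spot signal to noise over triplicate slides.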 As to conditions: EGFR binding, higher = more signal.
Test [8] has as its target Follistatin-related protein 3 (Homo sapiens) (UniProt O95633). Put plainly: FSTL3 binders on small-molecule microarrays, primary screen, biochemical, small-molecule microarray, 635 nm fluorescence (AID 1105).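 Also: score merges emission near 667 nm and signal to noise per printed spot across three slides.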 To be noted: FSTL3 binding, higher = more signal.
Test [9] concerns the target Dickkopf-related protein 1 (Homo sapiens) (UniProt O94907). Put plainly: DKK1 binders on small-molecule microarrays, primary screen, biochemical, small-molecule microarray, 635 nm fluorescence scan (AID 1106).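 Also: score merges emission near 667 nm with signal to noise over three replicate slides.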 As to conditions: DKK1 binding, higher = more signal.
In test [10] the test system is Inhibin beta A chain (activin A). Put plainly: INHBA (activin A) binders on microarrays, primary screen, biochemical, small-molecule microarray, 635 nm fluorescence scan (AID 1107).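 Also: mouse activin A protein probed at 4.33 µg/mL on printed slides; score merges bound-protein fluorescence near 667 nm with spot signal-to-noise.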 To be noted: small-molecule microarray binding, higher = more signal.
Test [11] has as its system Human papillomavirus type 1a protein E7 (residues 44-93). Put plainly: HPV1a E7 fragment binders on microarrays, primary screen, biochemical, small-molecule microarray, residues 44-93, 635 nm fluorescence (AID 1108).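 Also: E7 fragment applied at 1 µg/mL in TBST for 1 h at 4 C; score combines spot fluorescence with its signal to noise ratio.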 To be noted: small-molecule microarray binding, fluorescence 635 nm; higher = more signal.
Test [12] in a line: modulators of HCV replicon luciferase signal, primary screen, HCV replication inhibitor project, Huh7 cells, luciferase reporter (AID 1109).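 Also: huh7 hepatoma cells harbouring a luciferase neomycin HCV replicon reporter; luciferase luminescence as measure of HCV replicon replication; test concentration not given here.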 To be noted: 48 h, higher = more signal.
For test [13], the target named is Left-right determination factor 2 (Homo sapiens) (UniProt O00292). Put plainly: LEFTY2 binders on small-molecule microarrays, primary screen, biochemical, small-molecule microarray, 635 nm fluorescence scan (AID 1110). As to conditions: LEFTY2 binding, higher = more signal.
Test [14] addresses Calmodulin-1 (Homo sapiens) (UniProt P0DP23). Put plainly: CALM1 binders on microarrays, EGTA buffer, profiling panel, biochemical, small-molecule microarray, Cy5-labelled CALM1 (AID 1111).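 Also: labelled calmodulin applied in Tris saline Tween buffer holding calcium plus EGTA and DTT.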 To be noted: Cy5-CALM1 binding fluorescence, higher = more signal.
Test [15] shares this target. As to the kind of experiment: calcium-bound CALM1 binders on microarrays, profiling panel, artefact control for SMM control-protein annotation, biochemical, small-molecule microarray, Cy5-labelled CALM1, plus calcium (AID 1112).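 Also: score merges spot fluorescence with signal to noise from triplicate slides.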 To be noted: Cy5-CALM1 binding fluorescence, higher = more signal.
Test [16] in a line: small-molecule microarray binders of probe aWnt5a, primary screen, biochemical, biotinylated probe, 635/667 nm fluorescence (AID 1113).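 Also: score merges 667 nm fluorescence intensity with signal-to-noise per printed feature.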 To be noted: higher = more signal.
Test [17] in a line: small-molecule microarray binders of probe aShh, primary screen, biochemical, biotinylated probe, 635/667 nm fluorescence (AID 1114).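 Also: probe is biotin-labelled aShh protein from a stem cell growth factor screen; measures binding of labelled protein to compounds printed on the slide; score merges feature fluorescence at 667 nm with signal-to-noise.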 As to conditions: higher = more signal.
The nature of test [18]: small-molecule microarray binders of probe aNog, primary screen, biochemical, biotinylated probe, 635/667 nm fluorescence (AID 1115).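 Also: probe is biotinylated aNog protein used at 0.15 µg/mL for 1 h at 4 C; z-score combines 667 nm fluorescence of each spot with its signal to noise.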 As to conditions: higher = more signal.
Test [19] has as its target Torsin-1A-interacting protein 1 (Homo sapiens) (UniProt Q5JTV8). Put plainly: LAP1 binders from COS7 cell lysate, primary screen, small-molecule microarray, 635/667 nm fluorescence (AID 1116). As to conditions: COS7-hLAP1 lysate binding, 635 nm fluorescence, higher = more signal.
Test [20] addresses Alpha-bungarotoxin (Bungarus multicinctus) (UniProt P60615). As to the kind of experiment: alpha-bungarotoxin binders on microarray, profiling panel, artefact control for SMM control protein annotation, biochemical, small-molecule microarray, Alexa647 label, 635/667 nm fluorescence (AID 1117). To be noted: alpha-BTX-A647 binding fluorescence, higher = more signal.

Sequence of Fibroblast growth factor 10 (Homo sapiens) (O15520 whole entry, looked up): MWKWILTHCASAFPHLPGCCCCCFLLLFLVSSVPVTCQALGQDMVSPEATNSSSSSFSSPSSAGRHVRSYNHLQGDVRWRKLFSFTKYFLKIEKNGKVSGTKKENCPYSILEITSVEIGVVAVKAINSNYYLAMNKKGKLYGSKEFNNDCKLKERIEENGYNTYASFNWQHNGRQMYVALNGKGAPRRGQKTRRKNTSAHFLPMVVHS
Sequence of Dickkopf-related protein 1 (Homo sapiens) (O94907 whole entry, looked up): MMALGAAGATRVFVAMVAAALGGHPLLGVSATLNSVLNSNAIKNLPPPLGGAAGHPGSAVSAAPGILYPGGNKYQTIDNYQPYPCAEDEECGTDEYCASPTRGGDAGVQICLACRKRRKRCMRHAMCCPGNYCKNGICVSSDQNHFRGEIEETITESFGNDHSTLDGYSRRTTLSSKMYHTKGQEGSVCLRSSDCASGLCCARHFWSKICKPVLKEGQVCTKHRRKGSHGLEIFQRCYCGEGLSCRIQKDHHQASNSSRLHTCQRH
Sequence of Follistatin-related protein 3 (Homo sapiens) (O95633 whole entry, looked up): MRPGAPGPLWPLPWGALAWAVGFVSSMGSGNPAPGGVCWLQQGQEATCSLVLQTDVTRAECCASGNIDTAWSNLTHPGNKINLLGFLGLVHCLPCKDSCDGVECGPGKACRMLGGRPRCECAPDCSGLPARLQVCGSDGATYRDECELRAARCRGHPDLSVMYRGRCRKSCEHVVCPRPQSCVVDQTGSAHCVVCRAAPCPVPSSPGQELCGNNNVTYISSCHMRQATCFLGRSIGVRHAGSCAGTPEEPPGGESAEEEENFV
Sequence of Torsin-1A-interacting protein 1 (Homo sapiens) (Q5JTV8 whole entry, looked up): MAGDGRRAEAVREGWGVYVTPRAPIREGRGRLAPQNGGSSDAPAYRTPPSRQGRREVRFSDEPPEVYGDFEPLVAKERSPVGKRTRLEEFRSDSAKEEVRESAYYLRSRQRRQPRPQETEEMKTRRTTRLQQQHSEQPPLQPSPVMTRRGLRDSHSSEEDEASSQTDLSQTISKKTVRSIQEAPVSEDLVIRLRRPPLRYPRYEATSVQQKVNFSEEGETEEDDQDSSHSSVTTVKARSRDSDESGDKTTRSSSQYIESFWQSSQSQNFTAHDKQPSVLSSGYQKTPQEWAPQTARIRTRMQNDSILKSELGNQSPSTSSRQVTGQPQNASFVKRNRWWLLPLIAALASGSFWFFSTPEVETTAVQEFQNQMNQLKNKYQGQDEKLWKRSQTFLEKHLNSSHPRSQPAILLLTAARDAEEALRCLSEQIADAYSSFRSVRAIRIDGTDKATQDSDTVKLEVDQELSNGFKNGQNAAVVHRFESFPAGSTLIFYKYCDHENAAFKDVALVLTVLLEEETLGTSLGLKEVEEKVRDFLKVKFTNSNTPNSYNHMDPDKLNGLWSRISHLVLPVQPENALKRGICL
Sequence of Left-right determination factor 2 (Homo sapiens) (O00292 whole entry, looked up): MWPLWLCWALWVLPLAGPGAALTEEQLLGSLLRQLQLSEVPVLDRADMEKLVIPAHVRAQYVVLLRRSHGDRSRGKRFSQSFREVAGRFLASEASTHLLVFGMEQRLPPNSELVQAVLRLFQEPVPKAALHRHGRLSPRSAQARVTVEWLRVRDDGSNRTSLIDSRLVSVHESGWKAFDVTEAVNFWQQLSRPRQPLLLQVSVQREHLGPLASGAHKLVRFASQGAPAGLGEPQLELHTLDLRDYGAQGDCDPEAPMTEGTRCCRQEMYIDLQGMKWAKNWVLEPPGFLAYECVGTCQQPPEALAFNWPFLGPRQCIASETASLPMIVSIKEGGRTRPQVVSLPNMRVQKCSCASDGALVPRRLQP
Sequence of Alpha-bungarotoxin (Bungarus multicinctus) (P60615 whole entry, looked up): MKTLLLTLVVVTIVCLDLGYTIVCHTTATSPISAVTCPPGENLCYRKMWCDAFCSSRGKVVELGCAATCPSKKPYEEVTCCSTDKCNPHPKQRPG
Sequence of Epidermal growth factor receptor (Homo sapiens) (P00533 whole entry, looked up): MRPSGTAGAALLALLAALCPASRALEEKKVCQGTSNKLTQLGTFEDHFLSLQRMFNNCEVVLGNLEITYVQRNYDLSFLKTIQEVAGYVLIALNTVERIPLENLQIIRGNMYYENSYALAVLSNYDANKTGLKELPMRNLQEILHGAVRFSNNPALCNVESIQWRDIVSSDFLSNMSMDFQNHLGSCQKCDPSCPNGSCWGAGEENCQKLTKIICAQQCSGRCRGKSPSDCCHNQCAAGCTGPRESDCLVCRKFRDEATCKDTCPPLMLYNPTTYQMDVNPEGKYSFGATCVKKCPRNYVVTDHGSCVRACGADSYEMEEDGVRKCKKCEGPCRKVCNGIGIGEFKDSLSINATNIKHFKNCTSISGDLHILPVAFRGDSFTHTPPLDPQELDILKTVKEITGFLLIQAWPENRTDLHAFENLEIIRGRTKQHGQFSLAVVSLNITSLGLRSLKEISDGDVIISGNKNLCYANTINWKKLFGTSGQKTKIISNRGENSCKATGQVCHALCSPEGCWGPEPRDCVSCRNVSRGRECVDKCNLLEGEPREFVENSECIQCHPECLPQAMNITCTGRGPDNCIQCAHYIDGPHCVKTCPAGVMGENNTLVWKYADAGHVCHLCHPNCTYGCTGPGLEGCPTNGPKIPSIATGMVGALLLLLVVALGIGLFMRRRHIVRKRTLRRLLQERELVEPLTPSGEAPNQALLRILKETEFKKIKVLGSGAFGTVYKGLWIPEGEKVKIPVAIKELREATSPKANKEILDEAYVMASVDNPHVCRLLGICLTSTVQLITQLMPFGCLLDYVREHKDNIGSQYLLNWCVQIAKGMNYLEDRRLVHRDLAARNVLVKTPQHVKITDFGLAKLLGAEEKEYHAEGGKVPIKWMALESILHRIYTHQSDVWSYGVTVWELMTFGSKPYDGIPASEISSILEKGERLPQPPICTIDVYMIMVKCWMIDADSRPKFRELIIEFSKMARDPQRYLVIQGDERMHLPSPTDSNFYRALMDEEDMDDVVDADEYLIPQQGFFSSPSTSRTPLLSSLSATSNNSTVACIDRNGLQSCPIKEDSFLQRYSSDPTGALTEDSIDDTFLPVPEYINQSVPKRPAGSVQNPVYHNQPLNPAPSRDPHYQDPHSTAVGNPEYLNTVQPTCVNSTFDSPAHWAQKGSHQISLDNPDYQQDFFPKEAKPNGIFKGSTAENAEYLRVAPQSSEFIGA

As to `CCCCC(O)C1C=CC2C(=O)N(c3ccccc3)C(=O)C2N1Nc1ccc([N+](=O)[O-])cc1` (stereo not given), the composite z-score in test [1] was found to be 1.2; in test [2], 0.379; in test [3] it was 0.21; in test [5], 0.435; in test [6], 1.32; in test [7] it was 0.0456. For the same molecule, the composite z-score in [8] is 1.3; in test [9] it was -0.105; in test [10], 0.329; in test [11] it was 1.39; in test [13], 0.0256; in test [14], 0.521. The composite z-score is -0.118 in test [15]; 0.0324 in test [16]; 0.036 in test [17]; -0.343 in test [18]; 0.853 in test [19]; 0.553 in [20]. Besides, the figures for the z-score in test [4] and in test [12] were -0.846 (inactive) and -0.744, respectively.
Regarding `CCCc1cc2c(n1CCc1ccc(Cl)cc1)C(C)C1CN(C(=O)c3ccccc3)C(C)(C(=O)OC)C21` (stereo not given), the composite z-score is 0.462 in test [1]; 1.64 in test [2]; 1.59 in [3]; 0.464 in [5]; -0.014 in test [6]; -0.403 in test [7]. Besides, the composite z-score was 0.252 in [8]; -1.92 in test [9]; 1.24 in [10]; 0.274 in [11]; -0.338 in [13]; 2.48 in test [14]. Moreover, the composite z-score in test [15] is 1.28; in [16], 0.16; in [17], 0.241; in test [18], 1.24; in [19], 1.53; in test [20] it was 2.19. Besides, the z-score is 3.17 (inactive) in test [4] and -2.1 in [12].
Consider `CCOC(=O)C[C@H]1[C@H](OC(=O)Cc2ccc3c(c2)OCO3)[C@@H](NC(=O)c2ccc3ccccc3n2)c2cc(OCCCO)ccc2N1C(=O)Cc1ccc(OC)cc1`, for which the composite z-score is 0.435 in test [1]; 0.0621 in [2]; 0.195 in test [3]; 0.438 in [5]; 0.25 in test [6]; -0.374 in test [7]. In addition, the composite z-score worked out at 0.882 in test [8]; 0.163 in [9]; 0.257 in test [10]; 0.751 in [11]; 0.394 in test [13]; 0.436 in [14]. In addition, the composite z-score in test [15] is 0.137; in test [16] it was -0.124; in test [17], 0.0723; in test [18], -0.0184; in test [19], 0.6; in test [20], 0.597. The results for the z-score in test [4] and in test [12] were -1.8 (inactive) and -1.39, respectively.
In the case of `CCCCCCc1nc(-c2ccc(-c3ccc(Cl)c(Cl)c3)o2)cc2c1[Si](C(C)C)(C(C)C)OC2`, the composite z-score in [1] is -0.143; in [2] it was -0.269; in test [3] it was 0.207; in test [5] it was -1.31; in [6], -1.22; in [7], -1.01. Moreover, the composite z-score in test [8] is -0.816; in test [9], -0.793; in [10], 0.522; in test [11] it was -0.474; in test [13] it was -0.924; in [14], -0.444. The composite z-score in test [15] is 0.742; in [16] it was -0.174; in test [17], -0.372; in test [18], -0.278; in test [19], -0.875; in test [20], -0.782. For the same molecule, the z-score is -2.26 (inactive) in [4] and -0.967 in [12].
With `C[N+](C)(C)CCCCNC(=O)[C@H]1C[C@H]2C(=O)N[C@@H](Cc3ccccc3)C(=O)N2[C@H]1c1cccc(OCCO)c1`, the composite z-score is 1.59 in test [1]; 0.104 in [2]; -0.17 in test [3]; 1.44 in test [5]; 1.13 in test [6]; 0.899 in test [7]. Moreover, the composite z-score was 1.48 in test [8]; 2.04 in [9]; 0.748 in test [10]; -0.365 in test [11]; 1.34 in test [13]; -1.14 in test [14]. Besides, the composite z-score was -1.7 in [15]; -0.0495 in test [16]; 0.151 in test [17]; -0.456 in test [18]; 1.17 in [19]; -0.245 in test [20]. In addition, the results for the z-score in test [4] and in test [12] were -0.161 (inactive) and -0.741, respectively.
